Hit rate of the full screen: of about 5,500 compounds, about 2,000 (36%) were called active. Not shown: some 18% with an inconclusive outcome. No stated cut-off is given here; in the data, active means normalized growth mostly below about 0.91 (no sharp cut-off); inconclusive means no clear call, values can overlap the other calls; inactive means mostly above about 0.92. This is one part of the list.
Assay: chemical genetic growth profiling, strain panel (AID 1159580);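 further: tested at 20 µM; growth read once vehicle control cultures reached saturation at 30 °C; 1 = growth at the plate median or of vehicle wells; lower values mean less growth of the strain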
Conditions: S. cerevisiae deletion strains, growth OD

Measured: normalized growth

CC1=C(C)C(=O)C(CCCCC#CCCCC#CCO)=C(C)C1=O
inactive: locus YAL013W, strain DEP1, active compounds read low 0.995 | locus YAL040C, strain CLN3, active compounds read low 0.993 | locus YCL061C, strain MRC1 (second series), active compounds read low 1 | locus YDR363W, strain ESC2, active compounds read low 0.988 | locus YER002W, strain NOP16, active compounds read low 0.996 | locus YMR263W, strain SAP30, active compounds read low 1 | locus YNL128W, strain TEP1, active compounds read low 0.998 | locus YNL175C, strain NOP13, active compounds read low 1 | locus YNL197C, strain WHI3, active compounds read low 0.997 | locus YNL224C, strain SQS1, active compounds read low 0.984 | locus YOR083W, strain WHI5 (second series), active compounds read low 0.975

COc1ccc(Oc2ccc([N+](=O)[O-])cc2C(=O)O/N=C(/N)c2ccc(C(F)(F)F)cc2)cc1
inactive: locus YAR019C, strain CDC15, active compounds read low 1 | locus YBL105C, strain PKC1, active compounds read low 0.991 | locus YBR135W, strain CKS1, active compounds read low 0.991 | locus YBR136W, strain MEC1, active compounds read low 0.996 | locus YBR160W, strain CDC28, active compounds read low 0.997 | locus YDL017W, strain CDC7, active compounds read low 1 | locus YDL028C, strain MPS1, active compounds read low 1 | locus YDL101C, strain DUN1, active compounds read low 0.988 | locus YDL108W, strain KIN28, active compounds read low 0.99 | locus YDL132W, strain cdc53, active compounds read low 0.982 | locus YDL214C, strain PRR2, active compounds read low 1.01 | locus YDR052C, strain DBF4, active compounds read low 1 | locus YDR054C, strain cdc34, active compounds read low 0.99 | locus YDR226W, strain ADK1, active compounds read low 0.987 | locus YDR477W, strain SNF1, active compounds read low 0.999 | locus YER123W, strain YCK3, active compounds read low 0.983 | locus YER133W, strain GLC7, active compounds read low 1 | locus YFL009W, strain cdc4, active compounds read low 0.998 | locus YFL029C, strain CAK1, active compounds read low 1 | locus YFR003C, strain YPI1, active compounds read low 1.01 | locus YFR019W, strain FAB1, active compounds read low 1 | locus YFR028C, strain CDC14, active compounds read low 0.998 | locus YGR040W, strain KSS1, active compounds read low 1 | locus YGR052W, strain FMP48, active compounds read low 1.01 | locus YGR092W, strain DBF2, active compounds read low 1.03 | locus YHR030C, strain SLT2, active compounds read low 0.92 | locus YHR079C, strain IRE1, active compounds read low 1 | locus YHR082C, strain KSP1, active compounds read low 1.11 | locus YHR205W, strain SCH9, active compounds read low 0.991 | locus YIL147C, strain SLN1, active compounds read low 1 | locus YJL095W, strain BCK1, active compounds read low 1 | locus YJL128C, strain PBS2, active compounds read low 0.957 | locus YJL157C, strain FAR1, active compounds read low 1.02 | locus YJR016C, strain ILV3, active compounds read low 1 | locus YJR066W, strain TOR1 (second series), active compounds read low 0.964 | locus YJR066W, strain TOR1, active compounds read low 1.07 | locus YKL048C, strain ELM1, active compounds read low 0.995 | locus YKL067W, strain YNK1, active compounds read low 0.999 | locus YKL101W, strain HSL1, active compounds read low 0.998 | locus YKL193C, strain SDS22, active compounds read low 1 | locus YKL203C, strain TOR2, active compounds read low 1.03 | locus YLR113W, strain HOG1, active compounds read low 0.919 | locus YLR133W, strain CKI1, active compounds read low 1.01 | locus YLR403W, strain SFP1, active compounds read low 1.01 | locus YML070W, strain DAK1, active compounds read low 1.01 | locus YMR001C, strain CDC5, active compounds read low 1.01 | locus YMR205C, strain PFK2 (second series), active compounds read low 0.989 | locus YMR277W, strain FCP1, active compounds read low 1.01 | locus YNL006W, strain LST8, active compounds read low 1 | locus YNL020C, strain ARK1, active compounds read low 1.02 | locus YNL161W, strain CBK1, active compounds read low 0.994 | locus YNL183C, strain NPR1, active compounds read low 1.04 | locus YNL207W, strain RIO2, active compounds read low 1 | locus YNL222W, strain SSU72, active compounds read low 0.997 | locus YNL307C, strain MCK1 (second series), active compounds read low 1 | locus YOL078W, strain AVO1, active compounds read low 1 | locus YOL136C, strain PFK27, active compounds read low 1.01 | locus YOR061W, strain CKA2, active compounds read low 1.01 | locus YOR119C, strain RIO1, active compounds read low 1.06 | locus YOR231W, strain MKK1, active compounds read low 0.985 | locus YOR329C, strain SCD5, active compounds read low 1 | locus YPL031C, strain PHO85, active compounds read low 0.988 | locus YPL153C, strain RAD53, active compounds read low 0.995 | locus YPL204W, strain HRR25, active compounds read low 1.01 | locus YPL209C, strain IPL1, active compounds read low 1 | locus YPL256C, strain CLN2, active compounds read low 0.927 | locus YPR025C, strain CCL1, active compounds read low 0.999 | locus YPR106W, strain ISR1, active compounds read low 0.993 | locus YPR111W, strain DBF20, active compounds read low 0.986 | strain NNK1, active compounds read low 0.982 | strain TSCII, active compounds read low 1

— PubChem BioAssay AID1159580 (chemical genetic matrix, 2015)
